Experimental data published in PubChem BioAssay (Tox21).
Results filed as inconclusive are left out. Calls of active or inactive are those of the source. Unless noted, calls come from the whole dose curve; as a rule, active = well fitted curve in the direction sought with a large enough effect in the repeat runs; inconclusive = weak or mixed curves; inactive = no such curve, though single readings can be large; an effect the other way counts as inactive or inconclusive.

Legend:
[1] = A CellTox Green Cytotoxicity Assay to monitor cytotoxicity in HepG2 cells - 8 hour (AID 1224890); note: nearly all actives have a fitted effect of over 45% in size
Procedure, shortened: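 Real-time cytotoxicity: fluorescence of a cell-impermeant cyanine dye binding DNA of dead HepG2 cells, measured repeatedly (0–40 h) during compound exposure at 37 C. Cells seeded 600/well with reagent, dosed after 5 h.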

[2] = qHTS assay to identify small molecule antagonists of the estrogen receptor alpha (ER-alpha) signaling pathway using the BG1 cell line in the presence of 0.1 nM 17-beta-estradiol - cell viability counter screen (AID 1259241); note: nearly all actives have a fitted effect of over 40% in size
Procedure, shortened: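 Live-cell protease activity (CellTiter-Fluor fluorescence, 30 min) was read in the same wells after VM7Luc4E2 cells had been exposed to compounds with 0.1 nM 17beta-estradiol for 22 hr at 37C.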

[3] = qHTS assay to identify small molecule antagonists of the androgen receptor (AR) signaling pathway using the MDA cell line in the presence of 0.5 nM R1881 - cell viability counter screen (AID 1259242); note: nearly all actives have a fitted effect of over 45% in size
Procedure, shortened: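 Live-cell protease activity was measured by CellTiter-Fluor fluorescence after 30 min. Before that, MDA-kb2 MMTV-luciferase cells had 16 hr at 37C without CO2, exposed to test compounds and 0.5 nM R1881 final.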

[4] = molecular target: Estrogen receptor (Homo sapiens) (UniProt P03372); test: qHTS assay to identify small molecule antagonists of the estrogen receptor alpha (ER-alpha) signaling pathway using the BG1 cell line in the presence of 0.1 nM 17-beta-estradiol (AID 1259244); note: nearly all actives have a fitted effect of over 50% in size
Sequence of Estrogen receptor (Homo sapiens) (P03372 whole entry, looked up): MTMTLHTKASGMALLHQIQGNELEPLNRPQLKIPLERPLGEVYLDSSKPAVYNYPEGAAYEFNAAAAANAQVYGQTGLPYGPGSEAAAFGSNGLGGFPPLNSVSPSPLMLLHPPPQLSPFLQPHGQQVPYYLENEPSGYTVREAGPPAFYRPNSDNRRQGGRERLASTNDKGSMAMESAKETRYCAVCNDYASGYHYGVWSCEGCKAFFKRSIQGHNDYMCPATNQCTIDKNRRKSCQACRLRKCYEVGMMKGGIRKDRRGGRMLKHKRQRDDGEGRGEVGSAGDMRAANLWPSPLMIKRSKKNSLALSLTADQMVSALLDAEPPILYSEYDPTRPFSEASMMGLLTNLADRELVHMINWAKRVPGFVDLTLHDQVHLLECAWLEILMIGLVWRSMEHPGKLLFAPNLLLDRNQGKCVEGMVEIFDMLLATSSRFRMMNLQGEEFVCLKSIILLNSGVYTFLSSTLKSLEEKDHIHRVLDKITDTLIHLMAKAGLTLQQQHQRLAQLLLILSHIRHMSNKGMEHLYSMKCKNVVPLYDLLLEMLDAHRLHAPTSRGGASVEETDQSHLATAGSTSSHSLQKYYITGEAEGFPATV
Procedure, shortened: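 Luciferase luminescence (ONE-Glo, 30 min at room temperature) was read after 22 hr at 37C exposure to compounds plus 17beta-estradiol at 0.1 nM final. Cells were VM7Luc4E2 with endogenous ER-alpha and an ERE-driven luciferase, pre-cultured 5 days in hormone-depleted medium.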

[5] = qHTS assay to identify small molecule HDAC inhibitors (AID 1259364); note: top concentration of the series differs between compounds; nearly all actives have a fitted effect of over 45% in size
Procedure, shortened: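 Luminescence read after 30 min room-temperature HDAC-Glo incubation measures cellular class I/II HDAC activity. Compounds were applied for 2 hr at 37 C to HCT-116 wild-type cells seeded the day before.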

[6] = qHTS assay to identify small molecule HDAC inhibitors - cell viability counter screen (AID 1259365); note: series mostly up to about 92 µM; nearly all actives have a fitted effect of over 50% in size
Procedure, shortened: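 HCT-116 (wild type), 1,500 cells/well, overnight 37C/5% CO2; compound in DMSO 2hr; CellTiter-Glo 30min RT; luminescence read.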

[7] = qHTS assay to identify small molecule agonists of the sonic hedgehog signaling (Shh) pathway - cell viability counter screen (AID 1259366); note: nearly all actives have a fitted effect of over 50% in size
Procedure, shortened: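 CellTiter-Fluor fluorescence read-out, 1 hr at 37C, added after 23hr compound exposure. Cells: 3T3 Gli1-Luc, an NIH/3T3 clone with stably integrated Gli1-Luc reporter, plated 4hr before compound.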

[8] = qHTS assay to identify small molecule antagonists of the sonic hedgehog signaling (Shh) pathway - cell viability counter screen (AID 1259367); note: nearly all actives have a fitted effect of over 55% in size
Procedure, shortened: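 CellTiter-Fluor signal in conditioned medium-stimulated 3T3 Gli1-Luc cells, 23 hr compound exposure, 37C.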

[9] = qHTS assay to identify small molecule agonists of the sonic hedgehog signaling (Shh) pathway (AID 1259368; calls by dose curve;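 note: NIH/3T3-derived 3T3Gli1-Luc cells carrying a stable Gli1-driven firefly luciferase reporter; series mostly up to about 92 µM; nearly all actives have a fitted effect of over 15% in size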)
Procedure, shortened: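 Luminescence was read after 30 min at room temperature with luciferase reagent. Before that, 3T3Gli1-Luc cells (NIH/3T3 clone, stable Gli1-Luc reporter; 2,000/well) were exposed to compounds for 24 hr at 37C, 5% CO2, compounds being added 4 hr post-plating.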

[10] = molecular target: Estrogen receptor beta (Homo sapiens) (UniProt Q92731); test: qHTS assay to identify small molecule agonists of the estrogen receptor beta (ER-beta) signaling pathway (AID 1259377; active = well fitted activation curve with a large enough effect in the signal ratio in the repeat runs, not every such curve was filed as active; the % refers to the signal ratio)
Sequence of Estrogen receptor beta (Homo sapiens) (Q92731 whole entry, looked up): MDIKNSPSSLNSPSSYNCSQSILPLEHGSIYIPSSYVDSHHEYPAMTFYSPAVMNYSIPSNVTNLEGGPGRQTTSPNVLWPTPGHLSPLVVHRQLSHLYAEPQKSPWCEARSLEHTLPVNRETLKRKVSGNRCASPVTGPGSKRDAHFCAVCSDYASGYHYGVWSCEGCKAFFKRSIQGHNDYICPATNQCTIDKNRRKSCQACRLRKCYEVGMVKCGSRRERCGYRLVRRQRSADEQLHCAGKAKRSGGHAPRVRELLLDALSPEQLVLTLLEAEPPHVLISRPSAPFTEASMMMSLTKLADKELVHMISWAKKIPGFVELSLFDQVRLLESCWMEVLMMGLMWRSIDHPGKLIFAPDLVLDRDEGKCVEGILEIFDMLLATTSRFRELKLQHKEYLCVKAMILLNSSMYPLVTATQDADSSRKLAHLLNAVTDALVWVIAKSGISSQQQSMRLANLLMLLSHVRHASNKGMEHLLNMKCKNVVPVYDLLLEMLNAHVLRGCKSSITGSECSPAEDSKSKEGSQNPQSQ
Procedure, shortened: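 Beta-lactamase reporter readout: fluorescence of LiveBLAzer B/G FRET substrate after 2 h at room temperature, following 16 h compound treatment of ER-beta-UAS-bla HEK293T cells at 37C in 2% charcoal-stripped FBS medium.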

[11] = molecular target: Estrogen receptor beta (Homo sapiens) (UniProt Q92731); test: qHTS assay to identify small molecule antagonists of the estrogen receptor beta (ER-beta) signaling pathway (AID 1259378; active = well fitted inhibition curve with a large enough effect in the signal ratio in the repeat runs, not every such curve was filed as active; the % refers to the signal ratio)
Procedure, shortened: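 Antagonist mode: compounds added to beta-lactamase reporter HEK293T ER-beta-UAS cells stimulated with E2 (1nM final), 16 hr at 37C. LiveBLAzer B/G FRET substrate, 2 hours room temperature, fluorescence read-out.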

[12] = qHTS assay to identify small molecule agonists of the androgen receptor (AR) signaling pathway in the presence of an antagonist - cell viability counter screen (AID 1259379);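 note: MDA-kb2 human breast cancer cells carrying an MMTV luciferase reporter; series mostly up to about 92 µM; nearly all actives have a fitted effect of over 25% in size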
Procedure, shortened: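 Cytotoxicity counter-screen run in the same wells as the nilutamide-challenged (3.0 µM final) AR agonist assay in MDA-kb2 cells. Compounds tested at 15 concentrations for 16 h, 37 °C without CO2; CellTiter-Fluor fluorescence read.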

[13] = qHTS assay to identify small molecule agonists of the estrogen receptor beta (ER-beta) signaling pathway - cell viability counter screen (AID 1259380); note: nearly all actives have a fitted effect of over 30% in size
Procedure, shortened: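 Cell viability counter screen: CellTiter-Glo luminescence (30 min, room temperature) measured in the same wells as the beta-lactamase readout, after 16 hr compound exposure at 37C of ER-beta-bla HEK293T cells in 2% charcoal-stripped FBS medium.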

[14] = qHTS assay to identify small molecule antagonists of the estrogen receptor beta (ER-beta) signaling pathway - cell viability counter screen (AID 1259382);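 note: HEK293T cells carrying ER-beta-UAS-bla reporter stimulated with estradiol; series mostly up to about 92 µM; nearly all actives have a fitted effect of over 55% in size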
Procedure, shortened: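 Cytotoxicity was measured in the same wells by CellTiter-Glo luminescence after 30 min at room temperature. Cells were ER-beta-bla HEK293T in charcoal-stripped serum, given compound together with 1 nM E2 and incubated 16 h at 37C.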

[15] = molecular target: Estrogen receptor (Homo sapiens) (UniProt P03372); test: qHTS assay to identify small molecule agonists of the estrogen receptor alpha (ER-alpha) signaling pathway in the presence of an antagonist (AID 1259383; calls by dose curve; note: top concentration of the series differs between compounds; nearly all actives have a fitted effect of over 15% in size)
Procedure, shortened: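 Agonist-mode confirmation run in the presence of 10.0nM (final) ICI-182,780 antagonist. The reporter was ERE-driven luciferase in VM7Luc4E2 cells, grown in charcoal-stripped serum. Cells were exposed to 15-concentration compound series for 22hr, then ONE-Glo luminescence was read.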

[16] = qHTS assay to identify small molecule agonists or antagonists of the thyroid stimulating hormone receptor (TSHR) signaling pathway - wild type cell line counter screen (AID 1259384; calls by dose curve)
Procedure, shortened: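 Counter screen in untransfected Hek293: compounds (15-point titration, triplicate) plus phosphodiesterase inhibitor Ro20-1724 added after 18 h plating; 30 min RT. Intracellular cAMP via competitive d2/cryptate immunoassay, 1 h incubation.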

[17] = qHTS assay to identify small molecule antagonists of the sonic hedgehog signaling (Shh) pathway (AID 1259369; calls by dose curve; note: nearly all actives have a fitted effect of over 45% in size)
Procedure, shortened: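 Antagonist mode: compound added to 3T3 Gli1-Luc cells followed by conditioned-medium stimulation, 24 h at 37 C, 5% CO2. Inhibition taken as loss of Gli1-driven luciferase luminescence.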

[18] = qHTS assay to identify small molecule phospholipidosis (PLD) inducers (AID 1259344; active = well fitted curve in the direction sought with a large enough effect; an effect the other way counts as inactive or inconclusive)
Procedure, shortened: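 Accumulated phospholipid, stained red by LipidTOX during 24 h compound treatment of HepG2 cells at 37 C, is quantified from images as pit number and intensity, normalised per cell using Hoechst-stained nuclei.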

Measured: Potency

CC(=O)CN(CC(C)=O)N=O
not listed: [17] | [18]
inactive: all other assays above

CCOP(=O)(CN(CCO)CCO)OCC
not listed: [10] | [11] | [18]
inactive: all other assays above

CC#Cc1cc(C)nc(Nc2ccccc2)n1
not listed: [5] | [9] | [11] | [13] | [17] | [18]
inactive: all other assays above

COC(=O)[C@@H](N)CCCN/C(N)=N/[N+](=O)[O-]
not listed: [4] | [10] | [11] | [15] | [17]
inactive: all other assays above

CC[C@H](O)C(C[C@H](C)N(C)C)(c1ccccc1)c1ccccc1
not listed: [7] | [8] | [13] | [14] | [16] | [17] | [18]
inactive: all other assays above

CCOc1cc(OP(=S)(OC)OC)nc(CC)n1
not listed: [13] | [17] | [18]
inactive: all other assays above

ClCOCCl
not listed: [10] | [18]
inactive: all other assays above

O=c1[nH]oc2c1CCNC2
not listed: [4] | [13] | [17]
inactive: all other assays above

O=C(O)C(Br)(Br)Br
not listed: [10] | [11] | [18]
inactive: all other assays above

CC(C)(C)NC[C@H](O)c1ccc(O)cc1Cl
not listed: [4] | [10] | [11] | [15] | [16]
inactive: all other assays above

COc1ccc2c(C(=O)c3ccc(Cl)cc3)c(C)n(CC(=O)O)c2c1
not listed: [4] | [11] | [15] | [16]
inactive: all other assays above

Cc1ccc(-c2nc3ccc(C)cn3c2CC(=O)N(C)C)cc1
not listed: [7] | [8] | [10] | [11] | [13]
inactive: all other assays above

C=C(C)[C@H]1CN[C@H](C(=O)O)[C@H]1CC(=O)O
not listed: [4] | [16] | [17]
inactive: all other assays above

O=C(Cl)C(Cl)(Cl)Cl
not listed: [16] | [18]
inactive: all other assays above

C=CCN1CC[C@]23CCCC[C@H]2[C@H]1Cc1ccc(O)cc13
not listed: [4] | [10] | [11] | [15]
inactive: all other assays above

CCCOC(=O)Cc1ccc(OCC(=O)N(CC)CC)c(OC)c1
not listed: [4] | [15]
inactive: all other assays above

C=CCC1(C(C)CC)C(=O)NC(=O)NC1=O (stereo not given)
not listed: [7] | [10] | [11] | [17] | [18]
inactive: all other assays above

CC(C)(O)C(Cl)(Cl)Cl
not listed: [7]
inactive: all other assays above

O=P(O)(O)CN(CP(=O)(O)O)CP(=O)(O)O
not listed: [17] | [18]
inactive: all other assays above
